Reference: PubChem BioAssay (NCI)
Values joined by “and” are separate entries in the source; they are usually repeats but may differ in a detail not shown here. Equal entries are not always repeated. About 83,000 compounds went through this panel and 20% of them were active in at least one assay; those are over-represented in the sample as a whole.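 Single-dose data. Exposure time 48 hours. Values below 10 considered active.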 Active and inactive are the calls of the source.

System: HL-60(TB) leukemia
Assay: NCI-60 one-dose screen, 48 h (100 = growth as untreated, 0 = no growth, -100 = all killed)
Conditions: 10 µM unless noted
Description: Growth inhibition of the HL-60(TB) human tumor cell line is measured as a screen for anti-cancer activity. Cells are grown in 96 well plates and exposed to the test compound for 48 hours. Compounds are tested at a single concentration, which is 10^-5 M for most compounds. The reported endpoint is percent growth (GI% or GIPRCNT), where numbers from 0 - 100% represent growth inhibition, and numbers from -100% - 0 represent cell death. For example, a value of 40 represents 60% growth inhibition. A value of 0 means no net growth occurred over the course of the experiment. A value of -40 indicates 40% of cells at the beginning of the experiment died by the end of the experiment. A value of -100 means all cells are dead at the end of the experiment.
NCI-60 Human Tumor Cell Lines Screen was performed using the standard one-dose NCI protocol, which is described in more detail at https://dtp.cancer.gov/discovery_development/nci-60/default.htm.
Compounds with GIPRCNT values below 10 were considered active. Activity score was based on GIPRCNT using the following formula: […]
Score is 0 for GIPRCNT values of 100 or above, 50 for GIPRCNT values of 0, and 100 for GIPRCNT values of -100.

SMILES	growth
CN1CCC(CN2c3ccccc3Sc3ccccc32)C1 (stereo not given)	63.9% (inactive)
CC1CCC2(C(=O)O)CCC3(C)C(=CCC4C5(C)CCC(O)C(C)(C)C5CCC43C)C2C1C (stereo not given)	5.83% (active) and 40.2% (inactive)
Nc1c(C(=O)Nc2ccccc2Cl)sc2nc3c(cc12)C(O)CCC3 (stereo not given)	0.926% (active)
NNc1ccc2ccccc2c1	98.4% (inactive) and 108% (inactive)
O=[N+]([O-])c1ccc(S(=O)Cc2ccccc2)c([N+](=O)[O-])c1 (stereo not given)	56.4% (inactive) and -7.5% (active)
CCOc1nc(-c2ccccc2)cc2c(O)c(C(=O)O)[nH]c(=O)c12	120% (inactive)
N#Cc1c(N)nc(N)nc1Nc1ccc(Br)cc1	93.3% (inactive)
COc1ccc(C(=O)COc2ccc(/C=C3\Oc4ccccc4C3=O)cc2)cc1	76% (inactive)
COc1ccc(-c2[nH]nc(N)c2-c2cc(OC)c(OC)c(OC)c2)cc1	-34.9% (active)
Cc1ccc(S(=O)(=O)Oc2ccc(Br)cc2Br)cc1	41.5% (inactive)
Nc1ccc(N=Nc2ccc(S(=O)(=O)O)cc2)cc1S(=O)(=O)O	98.5% (inactive) and 146% (inactive)
CCCC1(CN2c3ccccc3Sc3ccc(Cl)cc32)CCN(CC)C1 (stereo not given)	31.8% (inactive)
COc1ccc([N+](=O)[O-])c(C(=O)O)c1	111% (inactive)
Clc1ccc(CNc2c3ccccc3nc3ccccc23)cc1	44.7% (inactive)
C#COc1cccc(Nc2c(C#N)cnc3ncc(NC(=O)CCl)cc23)c1	19.6% [6.25 µM] (inactive)
COc1ccc(C2=Cn3c(CCC(=O)c4nc5ccccc5[nH]4)nnc3SC2)cc1	95.6% (inactive)
CC(=O)OCC(=O)[C@@]1(O)CC[C@H]2[C@@H]3CC[C@@H]4C[C@H](O)CC[C@]4(C)[C@H]3C(=O)C[C@@]21C	94% (inactive)
C#C[C@@]1(O)[C@@H](CO)O[C@@H](n2cc(F)c3c(N)ncnc32)[C@@H]1O	-22.8% (active)
C/C(=C\CCc1ccoc1)CC/C=C(\C)CCCC1COC(=O)C1 (stereo not given)	95.8% (inactive)
COC1=CC(c2ccc[nH]2)=N/C1=C\c1[nH]c(C)c(C(=O)OCc2ccccc2)c1C	-8.78% (active)

SMILES	growth
C#Cc1cccc(NC(=O)c2ccccc2NC(=O)CCl)c1	91.6% [8.25 µM] (inactive)
C[n+]1c(/C=C/c2c[nH]c3ccccc23)ccc2ccccc21	73.9% (inactive)
CO[C@H]1/C=C/O[C@@]2(C)Oc3c(C)c(O)c4c(O)c(c(/C=N/N5CCN(C)CC5)c(O)c4c3C2=O)NC(=O)/C(C)=C\C=C\C(C)[C@H](O)[C@@H](C)[C@@H](O)[C@@H](C)[C@@H](OC(C)=O)[C@@H]1C (stereo not given in full)	104% (inactive)
COc1ccc(/C=N\Nc2ccc([N+](=O)[O-])cn2)cc1OC	100% (inactive)
O=C(C[n+]1cccc2cc(Cl)ccc21)c1ccc2c(c1)CCCC2	-28.3% (active)
CC(C)NCC(O)c1ccc(O)c(O)c1 (stereo not given)	85.3% (inactive) and 82.1% (inactive) and 95.3% (inactive)
C=CCCCCOc1cccc(/C=C2\N=C3SCCCN3C2=O)c1	94.9% (inactive)
NCCN1CCN(c2nccc(-c3ccc4ccccc4c3)n2)CC1	34.3% (inactive)
COc1cc(NCCCCCCCNC(C)C)c2nccc(C)c2c1	75.1% (inactive) and 102% (inactive)
Cc1cccc(C)c1NC(=O)CN(CC(C)C)CC(O)COc1ccccc1 (stereo not given)	98% (inactive)
CN(C)CCCC1(c2ccc(F)cc2)OCc2cc(-c3cccc4[nH]ccc34)ccc21 (stereo not given)	31.6% (inactive)
CCc1c(C)c2cc3nc(NCc4ccccc4)oc3c(C)c2oc1=O	80.6% (inactive)
N#Cc1c(-c2ccccc2)cc(-c2ccccc2)n(CCC(=O)O)c1=O	13.8% (inactive)
O=C(Nc1ccc(Cl)c(Cl)c1)Nc1ccc(Cl)c(Cl)c1	-56.8% (active) and 13% (inactive)
CCCCn1cnc2c(=O)[nH]cnc21	108% (inactive)
CC12CCC3c4ccccc4CCC3(CO1)C2 (stereo not given)	87.7% (inactive)
COc1ccc(C(=O)/C=C/c2c[n+](=O)c3ccc(F)cc3n2[O-])cc1	83.3% (inactive)
CCNc1nc(-c2ccc(Cl)c(OC)c2)c(-c2ccnc(NCCCNS(=O)(=O)c3ccc(Cl)cc3)n2)s1	34.9% (inactive)
CCCCCCCNc1nc(C=O)ncc1-c1ccc(C(F)(F)F)cc1	64.4% (inactive)
Nc1ccccc1Nc1ccccc1	23.5% (inactive) and 11.2% (inactive)
